# Several values for one entry are separate records, joined by “and”; a condition that tells them apart may be missing. Equal entries are not always repeated. Records with an inconclusive call do not appear. A number with no mark means an inactive call. Activity calls are given as the source filed them. The call rests on the fitted dose curve; in most records, active means well fitted curve in the direction sought with a large enough effect; inconclusive means small, poorly fitted or top-dose-only effect, or another doubt; inactive means no such curve, though single readings can be large; an effect the other way counts as inactive or inconclusive.
# Experiments:
# [1] = Viability qHTS for spleen associated tyrosine kinase inhibitor (SYKi) drug resistant MV4-11 cells (AID 1963824); further: nearly all actives have a fitted effect of over 35% in size; further: potency means the concentration at half of the fitted maximal effect
# Procedure, shortened: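 SYK inhibitor-resistant MV4-11 AML cells, 500 per well, added to predispensed compounds and incubated 72 hr at 37 C, 5% CO2. Viability measured by CellTiter-Glo luminescence after 10 min at room temperature.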
# [2] = Quantitative highthroughput screen to assess conditional lethalithy of NOMO1 cells grown in Human Plasma-Like Medium with dialyzed fetal bovine serum (HPLM+ds) (AID 1963878);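 further: 100% = DMSO wells and 0% = empty wells on each plate; nearly all actives have a fitted effect of over 35% in size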
# Procedure, shortened: (§1)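 Each medium arm—HPLM with 10% dialyzed FBS, or RPMI1640 with 5 mM glucose and 10% untreated or dialyzed FBS—was screened against an 11-point, 3-fold compound titration for 48 h at 37 °C, with CellTiter-Glo luminescence as endpoint.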
# [3] = Quantitative highthroughput screen to assess conditional lethalithy of P12 Ichikawa cells grown in Human Plasma-Like Medium with dialyzed fetal bovine serum (HPLM+ds) (AID 1963879); settings: Potency: viability; further: nearly all actives have a fitted effect of over 35% in size; further: potency means the concentration at half of the fitted maximal effect; on Viability: series mostly up to about 46 µM
# Procedure, shortened: as §1
# [4] = Quantitative highthroughput screen to assess conditional lethalithy of P12 Ichikawa cells grown in RPMI1640 with untreated serum (RPMI+s) (AID 1963881); settings: Potency: viability; further: nearly all actives have a fitted effect of over 35% in size; further: potency means the concentration at half of the fitted maximal effect;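 on Viability: series mostly up to about 46 µM; 100% = DMSO wells and 0% = empty wells without cells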
# Procedure, shortened: as §1
# [5] = Quantitative highthroughput screen to assess conditional lethalithy of SEM cells grown in RPMI1640 with dialyzed fetal bovine serum (RPMI+ds) (AID 1963884); further: nearly all actives have a fitted effect of over 35% in size; further: potency means the concentration at half of the fitted maximal effect;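 on Viability: series mostly up to about 46 µM; 100% = DMSO control wells and 0% = empty wells without cells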
# Procedure, shortened: as §1
# [6] = Quantitative highthroughput screen to assess conditional lethalithy of P12 Ichikawa cells grown in RPMI1640 with dialyzed fetal bovine serum (RPMI+ds) (AID 1963880); settings: Potency: P12-Ichikawa viability; further: nearly all actives have a fitted effect of over 35% in size; further: potency means the concentration at half of the fitted maximal effect;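 on Viability: 100% = DMSO wells and 0% = empty wells on each plate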
# Procedure, shortened: as §1
# [7] = Quantitative highthroughput screen to assess conditional lethalithy of SEM cells grown in Human Plasma-Like Medium with dialyzed fetal bovine serum (HPLM+ds) (AID 1963882); further: nearly all actives have a fitted effect of over 35% in size; further: potency means the concentration at half of the fitted maximal effect; on Viability: series mostly up to about 46 µM
# Procedure, shortened: as §1
# [8] = Quantitative highthroughput screen to assess conditional lethalithy of SEM cells grown in RPMI1640 with unreated serum (RPMI+s) (AID 1963883); further: nearly all actives have a fitted effect of over 35% in size; further: potency means the concentration at half of the fitted maximal effect;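 on Viability: 100% = DMSO wells and 0% = empty wells without cells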
# Procedure, shortened: as §1
# [9] = Cellular viability qHTS for adrenocortical cancer (ACC) cell line SW-13 (AID 1963989); settings: SW-13 ACC cells viability, CellTiter-Glo, 48 h; activity (max response): hits give low values; further: nearly all actives have a fitted effect of over 65% in size; further: potency means the concentration at half of the fitted maximal effect;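 on activity (max response): cells grown in serum-free medium with ITS supplement; on the % scale 0 is the no-effect control and ±100 the full control effect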
# Procedure, shortened: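 Viability was read as CellTiter-Glo luminescence after 48 h compound treatment (up to 46 uM final) of SW-13 cells grown serum-free; titration curves were fit with a four-parameter logistic model to give IC50 and efficacy.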
# [10] = Cellular viability qHTS for adrenocortical cancer (ACC) cell line NCI-H295R (AID 1963990); further: nearly all actives have a fitted effect of over 60% in size; further: potency means the concentration at half of the fitted maximal effect
# Procedure, shortened: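 CellTiter-Glo ATP luminescence, read 48 h after compound addition, measured viability of NCI-H295R adrenocortical cells grown serum-free with ITS. Final concentrations spanned up to 46 uM. Data normalized to DMSO and doxorubicin, fitted for IC50 and maximal response.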
smiles,measurement,setting,value
CN(C)[C@@H](CCOc1cccc2ccccc12)c1ccccc1,Potency,[1],23.7 µM (active)
same,Potency,[2],inactive
same,Potency,[3],inactive
same,Potency,[4],inactive
same,Potency,[5],inactive
O=C(Nc1ncc(-c2cc(C(F)F)nn2-c2c(Cl)cccc2Cl)s1)C1CC1,Potency,[1],0.372 µM (active)
same,Potency,[3],935 nM (active)
same,Potency,[6],1180 nM (active)
same,Potency,[4],935 nM (active)
same,Potency,[7],1320 nM (active)
same,Potency,[8],1180 nM (active)
same,Potency,[5],1320 nM (active)
same,Potency,[9],316 nM (active)
N=C(N)c1ccc(OCCCCCOc2ccc(C(=N)N)cc2)cc1,Potency,[1],4.22 µM (active) and 1.66 µM (active)
same,Potency,[3],inactive
same,Potency,[6],inactive
same,Potency,[9],16.4 µM (active) and 15.8 µM (active)
O=c1ncn2nc(Sc3ccc(F)cc3F)ccc2c1-c1c(Cl)cccc1Cl,Potency,[1],8.2 µM (active)
same,Potency,[8],16600 nM (active)
same,activity (max response),[9],-0.752%
same,Potency,[10],inactive
OCCN1CCN(CCCN2c3ccccc3Sc3ccc(C(F)(F)F)cc32)CC1,Potency,[1],26.6 µM (active) and 5.25 µM (active)
same,Potency,[3],7430 nM (active)
same,Potency,[6],14800 nM (active)
same,Potency,[4],11800 nM (active)
same,activity (max response),[9],8.75%
same,Potency,[10],inactive
O=C(CO)N1CCC(c2[nH]nc(-c3ccc(Cl)cc3)c2-c2ccncn2)CC1,Potency,[1],9.2 µM (active)
same,Potency,[5],13200 nM (active)
same,activity (max response),[9],-7.74%
same,Potency,[10],inactive
CCCCCN=C(N)N/N=C/c1c[nH]c2ccc(OC)cc12,Potency,[1],2.66 µM (active)
same,Potency,[9],13000 nM (active)
C=CC(=O)Nc1cccc(Sc2nc(Nc3ccc(N4CCN(C)CC4)cc3)ncc2Cl)c1,Potency,[1],580 nM (active) and 742 nM (active)
same,Potency,[7],23500 nM (active)
same,Potency,[5],16600 nM (active)
same,Potency,[9],2000 nM (active)
same,Potency,[10],3160 nM (active)
CC1(COc2ccc3c(c2)ncn3-c2ccc3cccc(N4CCC(N)CC4)c3n2)COC1,Potency,[1],11.6 nM (active) and 10.5 nM (active)
same,Potency,[3],10500 nM (active)
same,Potency,[8],20.9 nM (active)
same,Potency,[9],25100 nM (active)
same,Potency,[10],14100 nM (active)
CC(C)(C)NC(=O)c1cncn1C1CCN(c2ccc(-c3nnc(C(F)(F)F)o3)cn2)CC1,Potency,[1],2.95 µM (active)
same,activity (max response),[9],-14%
COc1ccc(S(=O)(=O)N2c3ccc(Cl)cc3[C@@](O)(c3ccccc3Cl)[C@H]2C(=O)N2CCC[C@@H]2C(N)=O)cc1OC,Potency,[1],16.8 µM (active)
same,activity (max response),[9],-24.3%
CC(=O)c1c(C)c2cnc(Nc3ccc(N4CCNCC4)cn3)nc2n(C2CCCC2)c1=O,Potency,[1],184 nM (active) and 5.25 µM (active)
same,Potency,[5],5260 nM (active)
same,Potency,[10],25100 nM (active)
CC(C)(Sc1ccc(CCN(CCCCC2CCCCC2)C(=O)NC2CCCCC2)cc1)C(=O)O,Potency,[1],18.6 µM (active)
same,Potency,[3],inactive
same,Potency,[4],inactive
same,Potency,[7],inactive
same,Potency,[8],inactive
same,Potency,[5],inactive
same,Potency,[10],inactive
CCc1c2c(nc3ccc(O)cc13)-c1cc3c(c(=O)n1C2)COC(=O)[C@]3(O)CC,Potency,[1],0.0083 µM (active)
same,Potency,[3],5.3 nM (active)
same,Potency,[6],4.2 nM (active)
same,Potency,[4],5.3 nM (active)
same,Potency,[7],14.8 nM (active)
same,Potency,[5],10.5 nM (active)
same,Potency,[9],224 nM (active)
same,Potency,[10],1260 nM (active)
Oc1cc(-c2nc(-c3ccccc3)[nH]c2-c2ccncc2)ccc1Cl,Potency,[1],5.9 µM (active) and 3.66 µM (active)
same,Potency,[3],16600 nM (active)
same,Potency,[9],17800 nM (active)
N#CNC(=NCCCCCCOc1ccc(Cl)cc1)Nc1ccncc1,Potency,[1],0.0042 µM (active)
same,Potency,[6],1.9 nM (active)
same,Potency,[4],2.6 nM (active)
same,Potency,[7],inactive
same,Potency,[8],inactive
same,Potency,[5],inactive
same,Potency,[9],39.8 nM (active)
same,Potency,[10],15.8 nM (active)
NC(=O)Nc1sc(-c2ccc(F)cc2)cc1C(N)=O,Potency,[1],3.32 µM (active)
same,Potency,[7],16600 nM (active)
same,Potency,[8],1320 nM (active)
same,activity (max response),[9],-22.4%
same,Potency,[10],25100 nM (active)
Cc1ccc(NC(=O)c2ccc3c(c2)OCCO3)cc1NC(=O)c1ccc2nc(OCCN3CCCC3)ccc2c1,Potency,[1],0.0229 µM (active)
same,Potency,[9],802 nM (active)
COc1cc2c(cc1OC)[C@@H]1CC(=O)[C@@H](CC(C)C)CN1CC2,Potency,[1],inactive
same,activity (max response),[9],-4.64%
O=C(c1ccc(NS(=O)(=O)c2cccc3cccnc23)cc1)N1CCN(CC2CC2)CC1,Potency,[1],inactive
same,activity (max response),[9],-19.6%
C[C@H]1C[C@@H](n2c(Nc3ccc(OC(F)(F)F)cc3)nc3cc(CCC(=O)O)ccc32)CC(C)(C)C1,Potency,[1],10.5 µM (active)
same,activity (max response),[9],-13.1%
Nc1nc(NCCNc2ncc(-n3ccnc3)c(-c3ccc(Cl)cc3Cl)n2)ccc1[N+](=O)[O-],Potency,[1],3.72 µM (active)
same,Potency,[3],inactive
same,Potency,[6],inactive
same,Potency,[4],inactive
same,Potency,[7],inactive
same,Potency,[8],inactive
same,activity (max response),[9],-10%
same,Potency,[10],inactive

# From PubChem BioAssay (NCATS)
